# Measured values reported in ChEMBL document CHEMBL1961873, “Compounds: GSK PKIS; Assays: Nanosyn kinase panel” (2012).
# How the values were obtained:
# [1] = target: T1, Inhibitor of nuclear factor kappa-B kinase subunit epsilon (Homo sapiens) (UniProt Q14164); conditions: at 1 µM;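 also: reported values are averaged percent inhibition figures against human IKKε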
# T1 sequence (whole entry): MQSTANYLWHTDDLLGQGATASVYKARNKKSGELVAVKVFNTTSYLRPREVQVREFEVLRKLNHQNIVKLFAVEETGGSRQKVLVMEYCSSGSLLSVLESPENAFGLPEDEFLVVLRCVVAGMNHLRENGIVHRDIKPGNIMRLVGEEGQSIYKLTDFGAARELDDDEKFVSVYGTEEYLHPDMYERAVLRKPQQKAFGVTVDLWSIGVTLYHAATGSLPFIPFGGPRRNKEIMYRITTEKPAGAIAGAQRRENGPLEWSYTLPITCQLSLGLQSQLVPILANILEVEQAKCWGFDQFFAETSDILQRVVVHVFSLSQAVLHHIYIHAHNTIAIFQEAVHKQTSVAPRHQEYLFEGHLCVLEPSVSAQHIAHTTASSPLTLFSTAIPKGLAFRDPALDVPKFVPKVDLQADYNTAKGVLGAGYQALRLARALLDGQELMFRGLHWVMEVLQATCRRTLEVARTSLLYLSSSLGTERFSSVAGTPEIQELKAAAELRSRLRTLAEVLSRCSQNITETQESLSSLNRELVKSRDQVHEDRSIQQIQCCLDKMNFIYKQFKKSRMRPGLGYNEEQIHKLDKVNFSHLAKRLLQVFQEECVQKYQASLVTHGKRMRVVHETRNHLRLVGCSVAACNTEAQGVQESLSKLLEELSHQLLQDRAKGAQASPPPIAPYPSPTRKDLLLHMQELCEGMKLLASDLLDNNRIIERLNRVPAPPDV
# [2] = target: T2, Serine/threonine-protein kinase Nek1 (Homo sapiens) (UniProt Q96PY6); conditions: at 0.1 µM
# T2 sequence (whole entry): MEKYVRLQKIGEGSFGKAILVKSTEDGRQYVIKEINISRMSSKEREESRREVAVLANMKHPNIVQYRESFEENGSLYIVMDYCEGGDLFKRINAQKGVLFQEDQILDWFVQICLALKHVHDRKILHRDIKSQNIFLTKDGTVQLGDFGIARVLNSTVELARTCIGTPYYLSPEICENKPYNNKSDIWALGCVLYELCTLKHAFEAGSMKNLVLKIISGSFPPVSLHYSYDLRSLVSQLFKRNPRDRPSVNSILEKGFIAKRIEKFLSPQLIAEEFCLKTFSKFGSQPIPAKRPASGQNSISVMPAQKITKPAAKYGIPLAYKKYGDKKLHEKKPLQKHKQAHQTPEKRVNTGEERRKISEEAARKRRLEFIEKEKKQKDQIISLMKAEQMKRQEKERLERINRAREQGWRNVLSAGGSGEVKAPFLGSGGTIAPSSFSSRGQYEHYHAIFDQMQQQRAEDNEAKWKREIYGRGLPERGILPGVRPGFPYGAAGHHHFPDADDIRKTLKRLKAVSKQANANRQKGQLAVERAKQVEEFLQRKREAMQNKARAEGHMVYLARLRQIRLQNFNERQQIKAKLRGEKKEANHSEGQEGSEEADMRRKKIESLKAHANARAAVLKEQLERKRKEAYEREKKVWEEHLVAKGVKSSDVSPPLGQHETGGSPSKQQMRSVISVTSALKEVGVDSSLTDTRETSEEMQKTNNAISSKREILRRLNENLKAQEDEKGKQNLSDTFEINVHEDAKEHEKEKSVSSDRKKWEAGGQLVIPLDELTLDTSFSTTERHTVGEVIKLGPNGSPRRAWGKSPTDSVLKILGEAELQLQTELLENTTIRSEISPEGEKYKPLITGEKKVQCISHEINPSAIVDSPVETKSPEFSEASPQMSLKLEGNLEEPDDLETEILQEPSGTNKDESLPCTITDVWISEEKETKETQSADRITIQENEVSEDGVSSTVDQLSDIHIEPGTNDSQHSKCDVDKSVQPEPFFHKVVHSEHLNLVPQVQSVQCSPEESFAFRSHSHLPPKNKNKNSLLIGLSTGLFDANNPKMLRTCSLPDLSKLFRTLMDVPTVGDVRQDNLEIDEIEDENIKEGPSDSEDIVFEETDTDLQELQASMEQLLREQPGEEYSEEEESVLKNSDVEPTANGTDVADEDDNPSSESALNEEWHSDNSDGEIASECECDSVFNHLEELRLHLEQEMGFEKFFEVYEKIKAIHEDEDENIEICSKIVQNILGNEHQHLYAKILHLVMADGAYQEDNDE
# [3] = target: T2, Serine/threonine-protein kinase Nek1 (Homo sapiens); conditions: at 1 µM
# [4] = target: T3, Serine/threonine-protein kinase Nek2 (Homo sapiens) (UniProt P51955); conditions: at 0.1 µM
# T3 sequence (whole entry): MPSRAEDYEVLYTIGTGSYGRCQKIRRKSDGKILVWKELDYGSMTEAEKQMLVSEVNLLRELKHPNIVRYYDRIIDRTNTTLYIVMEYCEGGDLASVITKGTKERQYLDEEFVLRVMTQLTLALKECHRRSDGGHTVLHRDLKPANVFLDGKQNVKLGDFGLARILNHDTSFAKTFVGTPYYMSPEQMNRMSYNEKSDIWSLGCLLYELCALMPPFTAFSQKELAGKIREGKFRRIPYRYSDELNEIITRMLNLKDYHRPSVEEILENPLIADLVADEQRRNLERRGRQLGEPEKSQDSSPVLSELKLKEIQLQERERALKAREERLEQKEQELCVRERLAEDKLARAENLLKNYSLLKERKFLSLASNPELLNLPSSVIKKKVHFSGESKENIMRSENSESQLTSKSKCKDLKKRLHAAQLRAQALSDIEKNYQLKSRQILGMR
# [5] = target: T3, Serine/threonine-protein kinase Nek2 (Homo sapiens); conditions: at 1 µM
# [6] = target: Serine/threonine-protein kinase Nek6 (Homo sapiens) (UniProt Q9HC98); conditions: at 0.1 µM
# Chain of Serine/threonine-protein kinase Nek6 (Homo sapiens) (Q9HC98 whole entry): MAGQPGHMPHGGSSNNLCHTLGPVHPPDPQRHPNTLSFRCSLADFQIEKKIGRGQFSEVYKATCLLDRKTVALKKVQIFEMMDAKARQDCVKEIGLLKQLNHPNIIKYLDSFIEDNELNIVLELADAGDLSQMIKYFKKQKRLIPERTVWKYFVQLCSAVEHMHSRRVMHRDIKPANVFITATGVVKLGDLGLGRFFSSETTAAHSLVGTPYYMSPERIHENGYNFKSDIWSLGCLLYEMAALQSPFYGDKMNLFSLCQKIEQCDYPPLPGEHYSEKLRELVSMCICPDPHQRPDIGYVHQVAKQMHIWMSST
# [7] = target: Serine/threonine-protein kinase Nek6 (Homo sapiens) (UniProt Q9HC98); conditions: at 1 µM
# [8] = target: Serine/threonine-protein kinase Nek7 (Homo sapiens) (UniProt Q8TDX7); conditions: at 0.1 µM
# Chain of Serine/threonine-protein kinase Nek7 (Homo sapiens) (Q8TDX7 whole entry, looked up): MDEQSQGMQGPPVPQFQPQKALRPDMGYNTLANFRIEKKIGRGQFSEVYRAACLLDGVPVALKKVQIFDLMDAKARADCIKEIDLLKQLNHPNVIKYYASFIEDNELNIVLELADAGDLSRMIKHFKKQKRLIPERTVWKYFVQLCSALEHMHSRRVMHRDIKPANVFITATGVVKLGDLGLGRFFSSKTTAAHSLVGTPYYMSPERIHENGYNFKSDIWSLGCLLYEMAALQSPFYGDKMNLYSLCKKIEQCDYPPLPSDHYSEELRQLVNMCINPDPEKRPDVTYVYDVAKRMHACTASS
# [9] = target: Serine/threonine-protein kinase Nek7 (Homo sapiens) (UniProt Q8TDX7); conditions: at 1 µM
# [10] = target: T4, Serine/threonine-protein kinase Nek9 (Homo sapiens) (UniProt Q8TD19); conditions: at 0.1 µM
# T4 sequence (whole entry): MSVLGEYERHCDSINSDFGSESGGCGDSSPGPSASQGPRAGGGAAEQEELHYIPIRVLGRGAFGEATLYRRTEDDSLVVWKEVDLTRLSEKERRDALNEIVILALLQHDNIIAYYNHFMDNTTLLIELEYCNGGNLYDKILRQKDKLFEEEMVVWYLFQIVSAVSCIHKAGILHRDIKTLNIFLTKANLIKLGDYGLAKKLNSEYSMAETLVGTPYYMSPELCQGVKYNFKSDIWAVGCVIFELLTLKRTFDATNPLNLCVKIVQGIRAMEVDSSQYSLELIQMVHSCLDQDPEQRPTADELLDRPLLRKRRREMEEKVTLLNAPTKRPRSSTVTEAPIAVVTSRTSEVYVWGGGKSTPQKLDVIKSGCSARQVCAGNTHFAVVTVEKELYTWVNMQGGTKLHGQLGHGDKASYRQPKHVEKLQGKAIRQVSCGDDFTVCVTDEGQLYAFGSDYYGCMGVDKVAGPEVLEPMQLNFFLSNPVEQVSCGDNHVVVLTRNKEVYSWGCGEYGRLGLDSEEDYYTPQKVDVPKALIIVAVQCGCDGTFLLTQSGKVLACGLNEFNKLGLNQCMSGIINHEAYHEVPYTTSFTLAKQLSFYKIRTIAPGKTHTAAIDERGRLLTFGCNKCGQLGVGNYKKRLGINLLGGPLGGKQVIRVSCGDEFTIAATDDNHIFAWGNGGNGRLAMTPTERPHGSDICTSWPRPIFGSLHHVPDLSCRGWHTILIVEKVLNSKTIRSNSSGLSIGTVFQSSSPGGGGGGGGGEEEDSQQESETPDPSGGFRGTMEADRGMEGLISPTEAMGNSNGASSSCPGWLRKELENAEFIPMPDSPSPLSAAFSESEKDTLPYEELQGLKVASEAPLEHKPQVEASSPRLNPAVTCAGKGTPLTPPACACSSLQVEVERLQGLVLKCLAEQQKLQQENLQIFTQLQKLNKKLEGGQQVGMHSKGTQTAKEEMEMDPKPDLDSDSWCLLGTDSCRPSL
# [11] = target: T4, Serine/threonine-protein kinase Nek9 (Homo sapiens); conditions: at 1 µM
# [12] = target: Serine/threonine-protein kinase PLK1 (Homo sapiens) (UniProt P53350); conditions: at 0.1 µM
# Chain of Serine/threonine-protein kinase PLK1 (Homo sapiens) (P53350 whole entry): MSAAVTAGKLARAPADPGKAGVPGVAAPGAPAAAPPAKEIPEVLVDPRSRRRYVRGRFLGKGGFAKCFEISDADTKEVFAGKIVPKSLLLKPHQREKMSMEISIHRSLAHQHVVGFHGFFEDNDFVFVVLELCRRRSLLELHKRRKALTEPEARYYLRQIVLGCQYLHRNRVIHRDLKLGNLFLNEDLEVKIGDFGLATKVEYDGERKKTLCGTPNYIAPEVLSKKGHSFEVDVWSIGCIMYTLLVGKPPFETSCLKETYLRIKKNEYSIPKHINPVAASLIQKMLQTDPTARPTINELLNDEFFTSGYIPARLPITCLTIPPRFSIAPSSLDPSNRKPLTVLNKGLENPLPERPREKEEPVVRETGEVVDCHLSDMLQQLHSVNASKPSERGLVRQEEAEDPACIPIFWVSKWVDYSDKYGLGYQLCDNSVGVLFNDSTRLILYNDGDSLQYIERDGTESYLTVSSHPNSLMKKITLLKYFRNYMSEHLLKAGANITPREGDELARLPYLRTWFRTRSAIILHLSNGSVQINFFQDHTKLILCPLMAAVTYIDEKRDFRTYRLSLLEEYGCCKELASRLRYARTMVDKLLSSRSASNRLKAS
# [13] = target: Serine/threonine-protein kinase PLK1 (Homo sapiens) (UniProt P53350); conditions: at 1 µM
# [14] = target: T5, Dual specificity protein kinase TTK (Homo sapiens) (UniProt P33981); conditions: at 0.1 µM
# T5 sequence (whole entry): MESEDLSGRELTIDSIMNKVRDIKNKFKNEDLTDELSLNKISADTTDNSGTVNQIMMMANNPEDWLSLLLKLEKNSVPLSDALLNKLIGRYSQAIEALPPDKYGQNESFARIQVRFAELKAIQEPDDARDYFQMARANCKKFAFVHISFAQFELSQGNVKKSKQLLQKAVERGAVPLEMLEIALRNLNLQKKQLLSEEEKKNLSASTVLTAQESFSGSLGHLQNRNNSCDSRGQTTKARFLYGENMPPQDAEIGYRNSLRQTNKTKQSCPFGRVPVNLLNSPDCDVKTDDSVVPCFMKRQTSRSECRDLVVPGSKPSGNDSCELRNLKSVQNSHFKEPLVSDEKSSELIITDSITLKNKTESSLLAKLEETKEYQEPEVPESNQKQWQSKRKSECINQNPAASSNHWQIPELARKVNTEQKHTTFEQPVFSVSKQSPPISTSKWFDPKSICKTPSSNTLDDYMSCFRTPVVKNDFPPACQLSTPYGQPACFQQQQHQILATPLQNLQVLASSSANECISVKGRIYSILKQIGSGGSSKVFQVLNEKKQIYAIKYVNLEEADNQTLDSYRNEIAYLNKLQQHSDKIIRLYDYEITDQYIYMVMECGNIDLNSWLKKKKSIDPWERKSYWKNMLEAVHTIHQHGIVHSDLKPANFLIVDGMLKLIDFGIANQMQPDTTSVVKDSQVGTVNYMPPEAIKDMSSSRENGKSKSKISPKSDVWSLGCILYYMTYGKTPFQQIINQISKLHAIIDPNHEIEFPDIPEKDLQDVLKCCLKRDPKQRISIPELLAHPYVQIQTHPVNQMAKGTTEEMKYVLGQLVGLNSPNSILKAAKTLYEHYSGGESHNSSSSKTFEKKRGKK
# [15] = system: T6, Receptor-type tyrosine-protein kinase FLT3 (Homo sapiens), P36888 [D835Y]; conditions: at 1 µM
# T6 sequence (whole entry): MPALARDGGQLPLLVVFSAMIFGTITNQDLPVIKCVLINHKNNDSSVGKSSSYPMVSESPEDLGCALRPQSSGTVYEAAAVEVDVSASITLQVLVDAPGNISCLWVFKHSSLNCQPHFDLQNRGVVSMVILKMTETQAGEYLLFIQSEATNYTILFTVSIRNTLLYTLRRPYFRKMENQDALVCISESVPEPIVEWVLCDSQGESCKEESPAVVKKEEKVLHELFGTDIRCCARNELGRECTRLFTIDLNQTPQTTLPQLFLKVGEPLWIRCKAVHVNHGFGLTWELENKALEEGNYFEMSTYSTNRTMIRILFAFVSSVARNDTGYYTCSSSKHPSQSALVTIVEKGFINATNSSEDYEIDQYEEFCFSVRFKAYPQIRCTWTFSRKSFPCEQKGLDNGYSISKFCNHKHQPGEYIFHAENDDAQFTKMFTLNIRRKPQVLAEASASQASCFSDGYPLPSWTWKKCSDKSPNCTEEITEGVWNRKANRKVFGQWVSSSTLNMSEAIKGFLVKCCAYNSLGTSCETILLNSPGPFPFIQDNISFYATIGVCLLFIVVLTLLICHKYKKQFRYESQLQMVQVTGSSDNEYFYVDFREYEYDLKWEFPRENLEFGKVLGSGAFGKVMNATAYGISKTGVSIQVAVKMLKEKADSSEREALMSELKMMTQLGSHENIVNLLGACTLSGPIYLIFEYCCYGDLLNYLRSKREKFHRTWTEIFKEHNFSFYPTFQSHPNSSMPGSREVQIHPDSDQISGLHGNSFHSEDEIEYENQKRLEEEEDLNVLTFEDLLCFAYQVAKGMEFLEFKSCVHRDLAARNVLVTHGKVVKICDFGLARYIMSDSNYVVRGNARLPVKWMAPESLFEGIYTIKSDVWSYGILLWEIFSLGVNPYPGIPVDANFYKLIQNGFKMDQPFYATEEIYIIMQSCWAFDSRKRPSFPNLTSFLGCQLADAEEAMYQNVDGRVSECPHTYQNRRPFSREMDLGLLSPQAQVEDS
# [16] = target: Vascular endothelial growth factor receptor 3 (Homo sapiens) (UniProt P35916); conditions: at 0.1 µM
# Chain of Vascular endothelial growth factor receptor 3 (Homo sapiens) (P35916 whole entry): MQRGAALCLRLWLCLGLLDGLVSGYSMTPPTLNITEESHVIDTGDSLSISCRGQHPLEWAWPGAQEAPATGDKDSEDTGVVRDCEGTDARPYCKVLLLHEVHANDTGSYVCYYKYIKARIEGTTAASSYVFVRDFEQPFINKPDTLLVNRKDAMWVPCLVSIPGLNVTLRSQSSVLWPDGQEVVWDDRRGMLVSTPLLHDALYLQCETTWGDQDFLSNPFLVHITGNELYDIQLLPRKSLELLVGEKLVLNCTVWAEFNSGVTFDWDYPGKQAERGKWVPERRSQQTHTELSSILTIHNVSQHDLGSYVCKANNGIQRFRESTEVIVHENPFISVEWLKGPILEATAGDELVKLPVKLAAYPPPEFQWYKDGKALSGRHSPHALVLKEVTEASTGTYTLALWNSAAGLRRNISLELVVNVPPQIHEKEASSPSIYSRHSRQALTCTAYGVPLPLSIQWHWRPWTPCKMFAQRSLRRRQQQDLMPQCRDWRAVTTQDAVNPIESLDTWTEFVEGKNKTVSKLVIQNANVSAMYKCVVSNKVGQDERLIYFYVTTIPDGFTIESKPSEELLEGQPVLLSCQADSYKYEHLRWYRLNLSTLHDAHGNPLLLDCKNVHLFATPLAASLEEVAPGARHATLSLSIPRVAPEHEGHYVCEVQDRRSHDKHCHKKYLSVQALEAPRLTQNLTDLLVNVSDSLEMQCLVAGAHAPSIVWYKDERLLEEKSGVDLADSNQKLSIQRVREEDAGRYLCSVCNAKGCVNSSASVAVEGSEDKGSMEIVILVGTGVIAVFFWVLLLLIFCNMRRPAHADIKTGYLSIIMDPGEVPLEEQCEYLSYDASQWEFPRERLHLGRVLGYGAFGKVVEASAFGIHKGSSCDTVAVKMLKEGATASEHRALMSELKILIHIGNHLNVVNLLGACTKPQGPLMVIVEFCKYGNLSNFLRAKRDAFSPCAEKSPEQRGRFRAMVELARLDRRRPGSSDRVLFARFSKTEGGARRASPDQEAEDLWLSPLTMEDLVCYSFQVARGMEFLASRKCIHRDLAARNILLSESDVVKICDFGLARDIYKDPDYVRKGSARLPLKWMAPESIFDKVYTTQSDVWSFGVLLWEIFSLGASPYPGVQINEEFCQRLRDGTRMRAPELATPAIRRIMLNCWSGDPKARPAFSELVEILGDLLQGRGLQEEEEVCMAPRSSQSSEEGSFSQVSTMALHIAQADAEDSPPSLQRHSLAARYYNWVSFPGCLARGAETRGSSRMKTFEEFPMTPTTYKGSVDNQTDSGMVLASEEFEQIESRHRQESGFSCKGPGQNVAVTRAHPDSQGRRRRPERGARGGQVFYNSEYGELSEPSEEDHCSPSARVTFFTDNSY
# [17] = target: Vascular endothelial growth factor receptor 3 (Homo sapiens) (UniProt P35916); conditions: at 1 µM
# [18] = target: Macrophage colony-stimulating factor 1 receptor (Homo sapiens) (UniProt P07333); conditions: at 0.1 µM
# Chain of Macrophage colony-stimulating factor 1 receptor (Homo sapiens) (P07333 whole entry): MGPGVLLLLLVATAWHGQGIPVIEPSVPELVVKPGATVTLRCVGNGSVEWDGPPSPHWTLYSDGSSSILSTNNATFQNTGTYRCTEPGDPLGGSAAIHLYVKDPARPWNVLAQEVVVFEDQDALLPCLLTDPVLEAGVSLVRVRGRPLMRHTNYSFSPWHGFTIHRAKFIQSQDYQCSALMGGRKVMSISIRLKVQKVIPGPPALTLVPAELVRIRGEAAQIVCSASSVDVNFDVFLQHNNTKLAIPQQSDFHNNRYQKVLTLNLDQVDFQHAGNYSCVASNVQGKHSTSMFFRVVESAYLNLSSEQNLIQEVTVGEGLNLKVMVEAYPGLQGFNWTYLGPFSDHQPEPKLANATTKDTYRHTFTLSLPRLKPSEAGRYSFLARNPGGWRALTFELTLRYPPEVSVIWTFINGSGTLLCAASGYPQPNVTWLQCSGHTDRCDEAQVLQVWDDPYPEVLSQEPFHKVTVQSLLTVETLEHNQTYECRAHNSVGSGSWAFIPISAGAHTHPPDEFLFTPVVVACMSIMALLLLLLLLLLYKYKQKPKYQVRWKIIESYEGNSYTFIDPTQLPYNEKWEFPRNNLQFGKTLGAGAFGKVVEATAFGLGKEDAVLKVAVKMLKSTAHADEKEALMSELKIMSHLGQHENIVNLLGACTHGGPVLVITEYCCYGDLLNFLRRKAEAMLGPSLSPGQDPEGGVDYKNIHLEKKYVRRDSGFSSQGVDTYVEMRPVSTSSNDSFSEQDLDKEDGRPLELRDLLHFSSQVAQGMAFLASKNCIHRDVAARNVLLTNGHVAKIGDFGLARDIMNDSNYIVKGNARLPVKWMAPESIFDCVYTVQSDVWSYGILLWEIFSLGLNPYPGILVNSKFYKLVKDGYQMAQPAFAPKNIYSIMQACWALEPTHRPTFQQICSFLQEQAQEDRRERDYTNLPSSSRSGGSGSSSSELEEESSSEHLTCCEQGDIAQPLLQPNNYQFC
# [19] = target: Macrophage colony-stimulating factor 1 receptor (Homo sapiens) (UniProt P07333); conditions: at 1 µM
# [20] = target: Tyrosine-protein kinase Fyn (Homo sapiens) (UniProt P06241); conditions: at 0.1 µM
# Chain of Tyrosine-protein kinase Fyn (Homo sapiens) (P06241 2-537 limits assumed): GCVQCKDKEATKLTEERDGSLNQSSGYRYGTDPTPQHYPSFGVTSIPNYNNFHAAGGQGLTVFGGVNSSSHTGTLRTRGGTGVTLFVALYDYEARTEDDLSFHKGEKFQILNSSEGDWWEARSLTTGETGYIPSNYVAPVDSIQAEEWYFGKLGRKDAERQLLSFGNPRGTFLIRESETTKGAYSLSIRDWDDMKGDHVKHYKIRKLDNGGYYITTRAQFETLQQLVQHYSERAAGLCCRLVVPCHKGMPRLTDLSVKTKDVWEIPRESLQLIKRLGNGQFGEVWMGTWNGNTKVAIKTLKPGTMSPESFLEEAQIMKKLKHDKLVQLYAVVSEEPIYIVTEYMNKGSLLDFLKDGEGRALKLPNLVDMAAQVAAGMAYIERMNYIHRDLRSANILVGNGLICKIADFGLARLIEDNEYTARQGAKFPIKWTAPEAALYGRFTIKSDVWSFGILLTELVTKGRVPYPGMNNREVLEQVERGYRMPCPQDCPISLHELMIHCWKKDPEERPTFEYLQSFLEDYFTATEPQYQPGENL
Structure (SMILES),inhibition [1],inhibition [2],inhibition [3],inhibition [4],inhibition [5],inhibition [6],inhibition [7],inhibition [8],inhibition [9],inhibition [10],inhibition [11],inhibition [12],inhibition [13],inhibition [14],inhibition [15],inhibition [16],inhibition [17],inhibition [18],inhibition [19],inhibition [20]
COc1ccc2cc(-c3c(-c4ccncc4)nc(-c4ccc(S(C)(=O)=O)cc4C)n3C)ccc2c1,7.25%,3.37%,4.4%,5.82%,4.5%,0.49%,4.51%,5.77%,4.57%,6.52%,18.2%,4.66%,4.49%,11.5%,-2.55%,4.4%,10.1%,0.81%,-1.08%,1.95%
CCc1ccc(Oc2nccc(-c3c(-c4ccc(F)cc4)ncn3C3CCNCC3)n2)cc1,6.86%,2.27%,1.69%,4.75%,2.36%,2.41%,0.8%,2.65%,5.98%,-0.95%,-3%,4.18%,6.93%,5.58%,7.51%,6.35%,4.74%,1.36%,6.16%,1.83%
